Source: PubChem BioAssay (National Center for Advancing Translational Sciences (NCATS))
Shown are actives, neighbours in structure and some others; about 12% of the full set was active somewhere.
Sfp PPTase inh = qHTS Assay for Inhibitors of Bacillus subtilis Sfp phosphopantetheinyl transferase (PPTase) | 4'-phosphopantetheinyl transferase ffp (Bacillus subtilis), Q9F4F7 | Biochemical Sfp PPTase activity, qHTS | Potency, µM, usual class: inhibitors | actives 3.5% (n = 310,000);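 also: the enzyme is Sfp with the accession as filed and its product quenches rhodamine fluorescence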
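Reaction rates are the 30-min fluorescence difference (ex 525, em 598 nm) in wells containing 15 nM Sfp, 5 uM rhodamine-CoA and 12.5 uM BHQ-2-YbbR at pH 7.6 with 10 mM MgCl2.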
HP1b binding inh = HTS for Inhibitors of HP1-beta Chromodomain Interactions with Methylated Histone Tails. Chromobox protein homolog 1 (Homo sapiens), P83916. AlphaScreen HP1-beta / biotin-H3K9me3 peptide binding. Potency, µM (highest dose often 114 µM), usual class: inhibitors. actives 0.56% (n = 390,000). AID 540317, 2011; also: nearly all actives have a fitted effect of over 70% in size
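HP1-beta protein (50 nM final) preincubated 30 min at room temperature with biotinylated H3(1-18)K9me3 peptide (50 nM) in PBS pH 7.4, 0.01% Tween-20, then compound added for 30 min. AlphaScreen streptavidin donor/nickel chelate acceptor beads (10 ug/mL final), 30 min dark, luminescence read.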
PLK1 PBD inh = qHTS for Inhibitors of PLK1-PDB (polo-like kinase 1 - polo-box domain): Primary Screen. Serine/threonine-protein kinase PLK1 (Homo sapiens), P53350. Plk1 PBD binding of FITC phosphopeptide, fluorescence polarization. Potency, µM, usual class: inhibitors. actives 2.8% (n = 360,000). AID 720504, 2013; also: series mostly up to about 57 µM; nearly all actives have a fitted effect of over 65% in size
Target sequence (P53350 whole entry, looked up, the tested form may be a part): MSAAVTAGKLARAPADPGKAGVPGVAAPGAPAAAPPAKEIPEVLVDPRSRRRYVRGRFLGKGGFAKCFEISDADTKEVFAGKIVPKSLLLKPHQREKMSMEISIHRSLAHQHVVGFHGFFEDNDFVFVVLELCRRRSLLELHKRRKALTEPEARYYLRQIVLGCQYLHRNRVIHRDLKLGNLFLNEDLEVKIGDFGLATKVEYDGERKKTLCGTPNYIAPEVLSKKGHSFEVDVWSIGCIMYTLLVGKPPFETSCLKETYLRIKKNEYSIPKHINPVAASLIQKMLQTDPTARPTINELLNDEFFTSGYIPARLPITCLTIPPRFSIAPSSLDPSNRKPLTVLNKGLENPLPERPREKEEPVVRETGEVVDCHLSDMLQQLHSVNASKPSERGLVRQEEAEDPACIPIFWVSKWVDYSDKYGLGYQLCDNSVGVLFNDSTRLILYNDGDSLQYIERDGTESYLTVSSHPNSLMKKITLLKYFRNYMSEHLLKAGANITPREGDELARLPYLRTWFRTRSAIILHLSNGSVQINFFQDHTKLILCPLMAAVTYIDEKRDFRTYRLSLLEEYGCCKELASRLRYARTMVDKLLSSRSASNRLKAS
G9a inh = qHTS Assay for Inhibitors of Histone Lysine Methyltransferase G9a | Potency, µM (series often up to 102 µM), actives largely listed as inhibitors | G9a H3K9 monomethylation, AlphaScreen, 2 h | actives 8.8% (n = 350,000) | Histone-lysine N-methyltransferase EHMT2 (Homo sapiens), Q96KQ7; also: nearly all actives have a fitted effect of over 75% in size
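Using a bead-based AlphaScreen, monomethylated H3K9 product from 2 h room-temperature reactions (G9a 20 nM, peptide 500 nM, SAM 20 uM) was detected with 0.5 ug/mL rabbit anti-H3K9me1 antibody.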
JMJD2A Tudor = qHTS Assay for Inhibitors of JMJD2A-Tudor Domain | AlphaScreen JMJD2A-Tudor / H3K4me3 peptide binding | Potency, µM (series often up to 114 µM), actives largely listed as inhibitors | actives 4.4% (n = 390,000); also: nearly all actives have a fitted effect of over 50% in size
BAZ2B block = qHTS Assay for Inhibitors of BAZ2B | Bromodomain adjacent to zinc finger domain protein 2B (Homo sapiens), Q9UIF8 | AlphaScreen BAZ2B-H3K14Ac peptide displacement | Potency, µM (highest dose often 114 µM), actives largely listed as inhibitors | AID 504333, 2011 | actives 4.4% (n = 360,000); also: nearly all actives have a fitted effect of over 60% in size
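AlphaScreen displacement: compounds (up to 110uM) incubated 30 min at room temperature with a preformed 50 nM BAZ2B/50 nM biotinylated H3K14Ac peptide complex in PBS pH 7.4 with Tween-20. Donor and acceptor beads at 10 ug/mL final added, 20 min light-protected before reading.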
Numbers stand for hits; . = inactive; ? = inconclusive; / = no result given; [ ] = another dose, or the depositor's remark. Calls follow the shape of the dose curve; as a rule, active = well fitted curve in the direction sought with a large enough effect; inconclusive = small, poorly fitted or top-dose-only effect, or another doubt; inactive = no such curve, though single readings can be large; an effect the other way counts as inactive or inconclusive.

SMILES	Sfp PPTase inh	HP1b binding inh	PLK1 PBD inh	G9a inh	JMJD2A Tudor	BAZ2B block
O=[N+]([O-])c1ccccc1NC(=S)N/N=C/c1ccc(O)c(O)c1	.	8.9µM	12µM	/	?	10µM
COc1ccc(N2CCN(C(=O)CCC(=O)N3CCOc4ccc(Cl)cc43)CC2)cc1	.	.	.	?	?	?
COc1cccc(N2CCN(c3c4c(nc5nncn35)CCC4)CC2)c1	/	.	/	.	.	.
CCOC(=O)c1sc2nc(N3CCOCC3)c3c(c2c1N)CC(C)(C)N(C)C3	.	.	.	?	.	.
COc1ccccc1/C=C/c1ccc2cccc(O)c2n1	.	.	.	.	.	.
COc1ccc(NC(=S)NCCc2c[nH]c3ccccc23)c(OC)c1	.	.	.	50µM	.	45µM
O=c1c(O)c(-c2ccc(O[C@@H]3O[C@H](CO)[C@@H](O)[C@H](O)[C@H]3O)c(O)c2)oc2cc(O)cc(O)c12	.	/	/	/	/	/
CCOC(=O)N/N=C1/C[C@@H](O)[C@@H](O)[C@@H]2[C@@H]3C(=O)N(Cc4ccc5c(c4)OCO5)C(=O)[C@H]3CC[C@@H]12	.	/	/	/	/	/
C[C@@H](CN(C)C[C@H]1C(=O)O[C@@H]2C[C@@]3(C)CCC[C@]4(CO4)C3CC21)[C@H](O)c1ccccc1 (stereo not given in full)	.	/	/	/	/	/
CCc1c(C)[nH]c2ccc(OC)cc2c1=S	10µM	?	13µM	4.5µM	.[11.4 µM]	?
COC(=O)c1ccccc1OCCCCN1CC(C)OC(C)C1 (stereo not given)	?	?	.	3.5µM	1.8µM	35µM
CC(C)n1cnnc1SCC(=O)Nc1cccnc1Cl	/	.	.	/	.	/
CCC(=O)Nc1ccc(C(=O)NNC(=O)c2cccs2)cc1	.	.	.	0.199µM	.	.
Cc1c(Cl)cn2c(=O)cc(CN(C)Cc3nc4ccccc4c(=O)[nH]3)nc2c1Cl	.	/	/	.	/	/
O=C1OC(c2ccccc2)=C/C1=C/N1CCCCC1	?	.	.	?	?	50.1µM
COC(=O)CCC/C=C1/SCC(NC(=O)c2ccccc2)C1=O (stereo not given)	?	.	?	45µM	.	?
CCOC(=O)c1scc(-c2ccc(C)cc2)c1S(=O)(=O)Nc1cc(OC)ccc1OC	/	.	/	?	?	?
CC(=O)N1N=C(c2ccccc2)CC1c1ccc(F)cc1 (stereo not given)	.	.	.	.[0.501 µM]	.	.
Cc1ccccc1CN1CCNC(=O)C1CC(=O)NCCN1CCCCC1=O (stereo not given)	.	.	.	79µM	.	.
CCOc1ccc(NCc2nnc(SCc3ccccc3Cl)n2-c2ccccc2)cc1	.	.	.	?	35µM	20µM
Cc1ccc(-c2csc(-c3ccncc3)n2)cc1	.	.	.	.	.	.
COc1cccc(N/C(=N/C(=S)Nc2ccc(C)cc2C)Nc2nc(C)cc(C)n2)c1	?	.	.	/	.	.
O=C(N=C1SCC(=O)N1c1ccccc1Cl)c1ccco1	.	.	.	50.1µM	.	.
O=C1C(CCCNC(=S)NCc2ccccc2)NC(=S)N1Cc1ccccc1 (stereo not given)	.	.	.	50.1µM	.	?
CCOC(=O)C1=C(C#N)C(C(=O)OCC)c2ncccc21 (stereo not given)	/	/	3.4µM	/	/	/
C#CCOCCOCCOCCNc1nc(N2CCN(C(=O)[C@H](CCCCN)n3cc(CN)nn3)CC2)nc(N2CCN(C(=O)[C@H](CO)n3cc([C@@H](N)C(C)C)nn3)CC2)n1	/	.	.	/	.	/
COc1cc(/C=C2\SC(=S)N(C(C(=O)O)c3ccccc3)C2=O)cc(OC)c1OC (stereo not given)	50µM	.	?	?	.	?
CN1C(=O)/C(=N/OC(=O)c2ccccc2)c2ccccc21	.	.	12µM	?	.	.
CC(C1=C(CCN(C)C)Cc2ccccc21)c1ccccn1 (stereo not given)	/	.	.	/	.	/
O=C1CC(c2ccco2)CC2=C1C1c3ccccc3C(=O)N1c1ccccc1N2 (stereo not given)	20µM	.	.	18µM	.	?
